# Experimental data as given in PubChem BioAssay (Tox21).
# Several values for one entry are separate records, joined by “and”; a condition that tells them apart may be missing. Equal values may be shown once. Results filed as inconclusive are left out. A call without a number means that no potency is given here. The source holds several records for some structures; these can differ, active in one and inactive in another. Activity calls are given as the source filed them. Unless noted, calls follow the shape of the dose curve; as a rule, active = well fitted curve in the direction sought with a large enough effect in the repeat runs; inconclusive = weak or mixed curves; inactive = no such curve, though single readings can be large; an effect the other way counts as inactive or inconclusive.
# Assays:
# [1] = qHTS assay for small molecules that induce genotoxicity in human embryonic kidney cells expressing luciferase-tagged ATAD5 (AID 651632); also: nearly all actives have a fitted effect of over 15% in size
# Method in brief: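 Test compounds were delivered by pin tool onto HEK293T reporter cells (2,000/well) expressing ATAD5 fused to luciferase. After 16 hr at 37C, 5% CO2, Amplite was added for 30 min at room temperature and luminescence was measured.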
# [2] = qHTS assay for small molecule agonists of the p53 signaling pathway - cell viability (AID 651633; calls by dose curve;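 also: p53RE-bla HCT reporter cells with a stable beta-lactamase p53 reporter; series mostly up to about 83 µM; nearly all actives have a fitted effect of over 30% in size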)
# Method in brief: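 p53RE-bla cells, seeded at 4,000 per well and rested 5 h at 37 C/5% CO2, received compounds in DMSO for 16 h at 37 C. CellTiter-Glo was then added, and luminescence was read after 30 min at room temperature to gauge cytotoxicity.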
# [3] = qHTS assay for small molecules that induce genotoxicity in human embryonic kidney cells expressing luciferase-tagged ATAD5 - cell viability (AID 651634; calls by dose curve; also: nearly all actives have a fitted effect of over 25% in size; also: potency is read from the fitted curve at half-maximal effect)
# Method in brief: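 Quantitative high-throughput format. HEK293T cells expressing ATAD5 fused to luciferase were plated at 2,000 cells/well and treated 15.5 hr with compound versus DMSO. Viability was determined by fluorescent live-cell protease substrate, 30 min at 37C.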
# [4] = qHTS assay for small molecule disruptors of the mitochondrial membrane potential - cell viability (AID 720634; calls by dose curve; also: nearly all actives have a fitted effect of over 20% in size; also: potency is read from the fitted curve at half-maximal effect)
# Method in brief: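 Same-well counter-screen: following the MMP dye addition, CellTiter-Glo was added to 1 hr compound-treated HepG2 cells and luminescence read after 30 min at room temperature.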
# [5] = qHTS assay for small molecule disruptors of the mitochondrial membrane potential (AID 720635); also: potency is read from the fitted curve at half-maximal effect
# Method in brief: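 HepG2 cells (2,000/well) attached overnight at 37C, then took compound for 1 hr at 37C, 5% CO2. Mito-MPS dye was added for 30 min; fluorescence was read at 490/535 nm (monomers) and 540/590 nm (aggregates).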
# [6] = qHTS assay to test for compound auto fluorescence at 590 nm (red) in HepG2 cells (AID 720674)
# Method in brief: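 Rose Bengal sodium served as the red fluorophore standard. HepG2 monolayers (overnight attachment, MEM with 10% FBS) were exposed to test compounds for 1 hr at 37 C and read at Ex 540/Em 590 nm.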
# [7] = qHTS assay to test for compound auto fluorescence at 535 nm (green) in HepG2 cells (AID 720675)
# [8] = qHTS assay to test for compound auto fluorescence at 460 nm (blue) in HEK293 cells (AID 720678)
# Method in brief: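 Blue read-out at excitation 405 nm and emission 460 nm follows overnight compound exposure of HEK293 cells at 37C in 5% CO2. Activity is given as auto fluorescence equivalency to triamterene.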
# [9] = qHTS assay to test for compound auto fluorescence at 590 nm (red) in HEK293 cells (AID 720679)
# Method in brief: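 Red channel, Ex/Em 540/590nm; signal expressed as equivalency to Rose Bengal sodium. HEK293, 2,000 cells/well, 10% dialyzed FBS; 23 nL compound pinned after 4-5 hr attachment; overnight 37C/5% CO2 before reading.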
# [10] = qHTS assay to test for compound auto fluorescence at 535 nm (green) in HEK293 cells (AID 720680)
# [11] = qHTS assay to test for compound auto fluorescence at 460 nm (blue) in HEK293 cell free culture (AID 720681)
# Method in brief: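 Test compounds were pinned into cell-free culture medium (DMEM with 10% FBS) and fluorescence was read directly at Ex/Em 405/460 nm. Signals were expressed as fluorescence equivalents of triamterene, with DMSO vehicle as control.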
# [12] = qHTS assay to test for compound auto fluorescence at 535 nm (green) in HEK293 cell free culture (AID 720682)
# Method in brief: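 Cell-free medium (DMEM, 10% FBS) receives compound or DMSO by pintool. Plate read directly at Ex 485/Em 535 nm. Signal converted to fluorescein equivalency.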
# [13] = qHTS assay to test for compound auto fluorescence at 590 nm (red) in HEK293 cell free culture (AID 720683)
# Method in brief: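 Tox21 10K library compounds were pinned into cell-free DMEM with 10% FBS and fluorescence was read at excitation 540 nm. Activity is expressed as Rose Bengal sodium equivalency.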
# [14] = qHTS assay to test for compound auto fluorescence at 590 nm (red) in HepG2 cell free culture (AID 720684)
# Method in brief: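 Ex 540 / Em 590 nm read of compound in cell-free MEM (10% FBS). Rose Bengal sodium reference.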
# [15] = qHTS assay to test for compound auto fluorescence at 460 nm (blue) in HepG2 cell free culture (AID 720685)
# Method in brief: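 Cell-free plates of MEM plus 10% FBS received 23 nL compound or DMSO vehicle; blue-channel (405/460 nm) intensity scored against triamterene as reference fluorophore.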
# [16] = qHTS assay to test for compound auto fluorescence at 535 nm (green) in HepG2 cell free culture (AID 720686)
# [17] = qHTS assay to test for compound auto fluorescence at 460 nm (blue) in HepG2 cells (AID 720687)
# Method in brief: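 Cells (2,000/well in MEM with 10% FBS) attached overnight at 37 C, then were exposed to compound or DMSO for 1 hr at 37 C, 5% CO2. Fluorescence read at Ex/Em 405/460 nm, expressed as triamterene-equivalent signal.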
# [18] = target: Glucocorticoid receptor (Homo sapiens) (UniProt P04150); test: qHTS assay to identify small molecule agonists of the glucocorticoid receptor (GR) signaling pathway (AID 720691; active = well fitted activation curve with a large enough effect in the signal ratio in the repeat runs, not every such curve was filed as active; the % refers to the signal ratio)
# Glucocorticoid receptor (Homo sapiens), sequence (P04150 whole entry, looked up): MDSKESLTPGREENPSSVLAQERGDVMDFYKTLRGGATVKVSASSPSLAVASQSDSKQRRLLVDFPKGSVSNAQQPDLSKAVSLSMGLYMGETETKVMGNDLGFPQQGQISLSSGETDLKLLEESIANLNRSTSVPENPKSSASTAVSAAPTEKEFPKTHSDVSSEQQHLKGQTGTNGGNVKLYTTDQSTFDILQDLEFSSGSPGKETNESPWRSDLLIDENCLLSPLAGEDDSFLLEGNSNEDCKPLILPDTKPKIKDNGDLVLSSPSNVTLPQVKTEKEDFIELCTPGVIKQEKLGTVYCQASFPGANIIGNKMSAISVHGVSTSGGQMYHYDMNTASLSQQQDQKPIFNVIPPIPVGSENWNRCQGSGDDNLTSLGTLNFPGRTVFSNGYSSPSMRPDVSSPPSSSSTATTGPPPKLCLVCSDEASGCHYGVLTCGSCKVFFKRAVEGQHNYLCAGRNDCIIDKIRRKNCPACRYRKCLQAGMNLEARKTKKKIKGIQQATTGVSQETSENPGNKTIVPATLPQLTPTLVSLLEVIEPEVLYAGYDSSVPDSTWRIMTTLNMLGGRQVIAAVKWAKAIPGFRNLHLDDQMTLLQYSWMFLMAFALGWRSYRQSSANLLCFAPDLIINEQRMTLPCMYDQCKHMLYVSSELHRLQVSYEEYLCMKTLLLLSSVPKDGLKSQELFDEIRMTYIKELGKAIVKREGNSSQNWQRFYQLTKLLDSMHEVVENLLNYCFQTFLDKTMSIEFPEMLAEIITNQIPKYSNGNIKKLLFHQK
# Method in brief: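 A HeLa cervical cancer line expressing GR and a glucocorticoid response element-driven beta-lactamase gene is treated with compounds for 18 h; LiveBLAzer B/G FRET substrate is then applied and fluorescence read.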
# [19] = target: Glucocorticoid receptor (Homo sapiens) (UniProt P04150); test: qHTS assay to identify small molecule antagonists of the glucocorticoid receptor (GR) signaling pathway (AID 720692; active = well fitted inhibition curve with a large enough effect in the signal ratio in the repeat runs, not every such curve was filed as active; the % refers to the signal ratio)
# Method in brief: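 GRE-bla HeLa line, dex-stimulated (5 nM final). Compound exposure 18 h, 37 C. Beta-lactamase FRET read after 2 h RT substrate.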
SMILES,outcome [1],outcome [2],Potency [3],Potency [4],Potency [5],outcome [6],outcome [7],outcome [8],outcome [9],outcome [10],outcome [11],outcome [12],outcome [13],outcome [14],outcome [15],outcome [16],outcome [17],outcome [18],Potency [19],"ratio activity, negative = MMP loss [5]"
CC1(C)S[C@@H]2[C@H](NC(=O)COc3ccccc3)C(=O)N2[C@H]1C(=O)O,inactive,inactive,inactive,inactive,inactive,inactive,inactive,inactive,inactive,inactive,inactive,inactive,inactive,inactive,inactive,inactive,inactive,inactive,–,–
Cc1ccc(C(C)C)c(O)c1,inactive,inactive,inactive,inactive and 61.1 µM (active),24.3 µM (active),inactive,inactive,inactive,inactive,–,inactive,inactive,inactive,inactive,inactive,inactive,inactive,inactive,inactive,–
COc1ccc(N)c(C)c1,inactive,inactive,inactive,inactive,inactive,inactive,inactive,inactive,inactive,–,inactive,inactive,inactive,inactive,inactive,inactive,inactive,–,–,–
CCCCCCCO,inactive,inactive,inactive,inactive,inactive,inactive,inactive,inactive,inactive,inactive,inactive,inactive,inactive,inactive,inactive,inactive,inactive,inactive,inactive,–
CC(=O)CC(C)(C)O,inactive,inactive,inactive,inactive,inactive,inactive,inactive,inactive,inactive,–,inactive,inactive,inactive,inactive,inactive,inactive,inactive,inactive,inactive,–
CC(C)(Oc1ccc(CCNC(=O)c2ccc(Cl)cc2)cc1)C(=O)O,inactive,inactive,inactive,inactive,inactive,inactive,–,inactive,inactive,inactive,inactive,inactive,inactive,inactive,inactive,inactive,inactive,inactive,inactive,–
NCCN1CCNCC1,inactive,inactive,inactive,inactive,inactive,inactive,–,inactive,inactive,inactive,inactive,inactive,inactive,inactive,inactive,inactive,inactive,–,–,–
CCCCCCCCCCCCCCCC(=O)OC(C)C,inactive,inactive,inactive,inactive,inactive,inactive,inactive,inactive,inactive,–,inactive,inactive,inactive,inactive,inactive,inactive,inactive,–,–,–
N[C@H](Cc1c[nH]c2ccccc12)C(=O)O,–,inactive,inactive,–,inactive,inactive,inactive,inactive,inactive,inactive,inactive,inactive,inactive,inactive,inactive,inactive,inactive,inactive,–,–
CCCCOC(=O)c1ccc(N)cc1,–,inactive,inactive,inactive,inactive,inactive,inactive,inactive,inactive,inactive,inactive,inactive,inactive,inactive,inactive,inactive,inactive,inactive,inactive,–
O=S(=O)(O)c1ccc(N=Nc2c(O)ccc3cc(S(=O)(=O)O)ccc23)cc1,inactive,inactive,30.8 µM (active) and 30.6 µM (active),inactive,–,inactive,inactive,inactive,inactive,–,inactive,inactive,inactive,inactive,inactive,inactive,inactive,inactive,inactive,–
C[C@]12CCC(=O)C=C1CC[C@@H]1[C@@H]2[C@@H](O)C[C@@]2(C)[C@H]1CC[C@]2(O)C(=O)CO,inactive,–,inactive,–,–,inactive,inactive,inactive,inactive,–,inactive,inactive,inactive,inactive,inactive,inactive,inactive,–,–,–
OCc1ccccc1,inactive,inactive,inactive,–,inactive,inactive,inactive,inactive,inactive,inactive,inactive,inactive,inactive,inactive,inactive,inactive,inactive,inactive,inactive,–
C=C(C)[C@H]1CC=C(C)C(=O)C1,inactive,inactive,inactive,inactive,–,inactive,–,inactive,inactive,–,inactive,inactive,inactive,inactive,inactive,inactive,inactive,inactive,inactive,–
Nc1nc(N)nc(-c2ccccc2)n1,inactive,inactive,inactive,–,inactive,inactive,–,inactive,inactive,inactive,inactive,inactive,inactive,inactive,inactive,inactive,inactive,inactive,inactive,–
CC(=O)OC1CC(C)OC(C)O1 (centres undefined),inactive,–,inactive,–,inactive,inactive,–,inactive,inactive,inactive,inactive,inactive,inactive,inactive,inactive,inactive,inactive,inactive,inactive,–
OC1C(O)C(O)C(O)C(O)C1O (centres undefined),inactive,inactive,inactive,inactive,–,inactive,–,inactive,inactive,inactive,inactive,inactive,inactive,inactive,inactive,inactive,inactive,–,–,–
COc1ccccc1OCC(O)CO (centres undefined),inactive,inactive,inactive,–,inactive,inactive,inactive,inactive,inactive,inactive,inactive,inactive,inactive,inactive,inactive,inactive,inactive,–,–,–
CC(C)OP(=O)(CP(=O)(OC(C)C)OC(C)C)OC(C)C,inactive,inactive,inactive,–,–,inactive,–,inactive,inactive,–,inactive,inactive,inactive,inactive,inactive,inactive,inactive,inactive,–,–
CC(C)c1cccc(C(C)C)c1,inactive,–,inactive,–,–,inactive,inactive,inactive,inactive,inactive,inactive,inactive,inactive,inactive,inactive,inactive,inactive,inactive,inactive,–
CCc1ccccc1CC,inactive,inactive,inactive,–,–,inactive,inactive,inactive,inactive,inactive,inactive,inactive,inactive,inactive,inactive,inactive,inactive,inactive,inactive,5.07% [at 17.9 µM] (inactive)
O=[N+]([O-])c1ccc2nc[nH]c2c1,inactive,–,inactive,–,27.3 µM (active),inactive,inactive,inactive,inactive,–,inactive,inactive,inactive,inactive,inactive,inactive,inactive,–,–,–
CN(C)CCOC(=O)COc1ccc(Cl)cc1,inactive,inactive,inactive,–,–,inactive,–,inactive,inactive,inactive,inactive,inactive,inactive,inactive,inactive,inactive,inactive,inactive,inactive,–
